Test results reported in PubChem BioAssay (Tox21).
Inconclusive results are not listed. Values without a mark were called inactive. Active and inactive are the calls of the source. Calls follow the shape of the dose curve; as a rule, active = well fitted inhibition curve with a large enough effect in the repeat runs; inconclusive = weak or mixed curves; inactive = flat fitted curve, though single readings scatter.

What follows are compounds tested against Voltage-gated inwardly rectifying potassium channel KCNH2 (Homo sapiens) (UniProt Q12809) (assay: Human Ether-a-go-go-Related Gene (hERG) channel small molecule antagonists: fluorescence cell-based qHTS assay (AID 1671200; also: nearly all actives have a fitted effect of over 50% in size)). Conditions: hERG-U2OS cells, FluxOR thallium flux fluorescence; series mostly up to 76.8 µM; activity change, negative = inhibition: at the top concentration.
Voltage-gated inwardly rectifying potassium channel KCNH2 (Homo sapiens), sequence (Q12809 whole entry, looked up): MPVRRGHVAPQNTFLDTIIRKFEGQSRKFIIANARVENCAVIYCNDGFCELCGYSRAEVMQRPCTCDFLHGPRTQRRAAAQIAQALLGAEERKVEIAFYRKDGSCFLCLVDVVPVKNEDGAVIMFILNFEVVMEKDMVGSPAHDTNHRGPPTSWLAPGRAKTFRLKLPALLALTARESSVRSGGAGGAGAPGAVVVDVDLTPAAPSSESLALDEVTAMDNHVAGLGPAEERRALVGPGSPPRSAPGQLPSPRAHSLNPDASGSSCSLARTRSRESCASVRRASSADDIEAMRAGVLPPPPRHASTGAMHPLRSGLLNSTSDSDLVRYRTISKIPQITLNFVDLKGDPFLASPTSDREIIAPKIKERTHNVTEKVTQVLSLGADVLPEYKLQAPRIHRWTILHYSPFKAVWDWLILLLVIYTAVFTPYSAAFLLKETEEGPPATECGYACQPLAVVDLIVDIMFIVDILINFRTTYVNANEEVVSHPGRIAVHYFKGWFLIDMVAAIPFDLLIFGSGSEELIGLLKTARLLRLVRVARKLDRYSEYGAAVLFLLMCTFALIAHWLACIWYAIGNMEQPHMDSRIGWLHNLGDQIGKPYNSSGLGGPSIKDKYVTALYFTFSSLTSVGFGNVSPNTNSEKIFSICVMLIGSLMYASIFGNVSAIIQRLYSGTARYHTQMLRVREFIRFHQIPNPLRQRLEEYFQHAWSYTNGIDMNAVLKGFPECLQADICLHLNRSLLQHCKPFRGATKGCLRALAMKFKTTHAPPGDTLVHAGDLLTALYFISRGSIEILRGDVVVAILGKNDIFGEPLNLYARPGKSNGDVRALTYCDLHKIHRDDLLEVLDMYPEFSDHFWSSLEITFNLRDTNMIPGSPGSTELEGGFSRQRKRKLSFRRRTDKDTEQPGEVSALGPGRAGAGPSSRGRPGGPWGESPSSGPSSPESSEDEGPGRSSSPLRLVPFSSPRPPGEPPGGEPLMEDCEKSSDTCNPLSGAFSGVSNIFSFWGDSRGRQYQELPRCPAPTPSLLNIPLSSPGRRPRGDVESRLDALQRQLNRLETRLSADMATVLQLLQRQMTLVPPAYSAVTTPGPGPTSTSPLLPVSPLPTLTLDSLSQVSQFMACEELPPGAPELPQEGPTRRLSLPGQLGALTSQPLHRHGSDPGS
Description: National Center for Advancing Translational Sciences [NCATS]
U.S. Environmental Protection Agency [EPA]
National Institutes of Environmental Health Sciences [NIEHS]
National Toxicology Program [NTP]
U.S. Food and Drug Administration [FDA]
Mutations in the hERG channel cause Long QT (LQT) syndrome. LQT syndrome is a cardiac disorder which can cause ventricle arrhythmia and sudden death. Additionally, compounds which block the hERG channel can cause acquired LQT syndrome. Several FDA approved drugs have been removed from the market due to their hERG blocking activity. A cell-based hERG channel inhibition assay can be used to screen chemical compounds that inhibit hERG channel. This assay measures hERG channel activity using thallium ions as surrogate ions to measure potassium into the cells.
Tox21 Assay Protocol Summary:
hERG-U2OS cells were resuspended in culture medium and dispensed into 1536-well, black wall/clear-bottom plates at 1000cells/well/3uL using a Multidrop Combi dispenser (Thermo Fisher, Waltham, MA). After plates were incubated at 37 C overnight, 3 uL of Loading Buffer provided by FluxOR II Potassium Ion Channel Assay kit (Thermo, Carlsbad, CA) was added to each well. The assay plates were then incubated at room temperature in the dark for 1h. […] After the assay plates were incubated at room temperature for 10 min, 1 uL of Stimulus Buffer provided by FluxOR II Potassium Ion Channel Assay kit was added into each well and fluorescence intensity (480nm excitation/540nm emission) was continuously measured for 2 min at 1 second intervals using a Functional Drug Screening System (FDSS) 7000EX kinetic plate reader (Hamamatsu, Japan).
% is scaled to controls: 0 for no effect and ±100 for the full control effect; potency is read from the fitted curve at half-maximal effect.

Row | SMILES | activity change, negative = inhibition | Potency
1 | CCCCCCCCCCC[C@@H](C[C@@H]1OC(=O)[C@H]1CCCCCC)OC(=O)[C@H](CC(C)C)NC=O | -0.115% [at 35.3 µM] | 
2 | CCCNCCC | 3.38% | 
3 | O=C(O)O | 0.334% [at 6.97 µM] | 
4 | C=C(C)C(=O)OCCCCCCCCCC | 2.37% | 
5 | CCc1ccc(Br)cc1 | 0.467% | 
6 | O=C1NC(=O)[C@@H]2CC=CC[C@H]12 | 2.67% | 
7 | CC(C)(c1cc(Br)c(OCC(Br)CBr)c(Br)c1)c1cc(Br)c(OCC(Br)CBr)c(Br)c1 (stereo not given) | 5.52% [at 35.3 µM] | 
8 | Clc1nnc(Cl)c2ccccc12 | 15.1% | 
9 | Cc1cccc(C)c1NC(=O)c1ccc(N)cc1 | 3.2% [at 35.3 µM] | 
10 | O=c1[nH]c2ccccc2n1CCCN1CCN(C(c2ccccc2)c2ccccc2)CC1 |  | 379 nM (active)
11 | CCCCN(CCCC)CC(O)c1cc(Cl)cc2c1-c1ccc(Cl)cc1/C2=C/c1ccc(Cl)cc1 (stereo not given) |  | 2680 nM (active)
12 | OC12N=C(c3ccccc3)SC1Cc1cc(Cl)ccc12 (stereo not given) | -22.6% | 
13 | O=C(O)[C@H](O)[C@@H](O)[C@H](O[C@@H]1O[C@H](CO)[C@H](O)[C@H](O)[C@H]1O)[C@H](O)CO | 0.644% [at 35.3 µM] | 
14 | C=CC(=O)OCCOC(=O)C=C | 3.64% | 
15 | Cc1cc(-n2nc3ccc(Cl)cc3n2)c(O)c(C(C)(C)C)c1 | -2.25% [at 35.3 µM] | 
16 | CNc1ccc([N+](=O)[O-])cc1 | 2.24% | 
17 | COc1ccc(NC(=O)CC(C)=O)cc1 | 0.043% | 
18 | CC1(C)CCC[C@]2(C)[C@H]3CCO[C@]3(C)CC[C@@H]12 | -22.1% | 
19 | CC(N=C(NC#N)Nc1ccncc1)C(C)(C)C (stereo not given) | 6.19% [at 35.3 µM] | 
20 | Cc1ccc(N/N=c2\c(=O)cc/c(=N\Nc3ccc(S(=O)(=O)O)cc3)c2=O)c(C)c1 | -8.46% | 

Row | SMILES | activity change, negative = inhibition | Potency
21 | O=c1[nH]c(=O)n([C@H]2C[C@H](O)[C@@H](CO)O2)cc1F | 0.728% [at 35.3 µM] | 
22 | CCCCCCCC/C=C\CCCCCCCCN | -22.5% [at 35.3 µM] | 
23 | Cc1cccc2cccnc12 | 0.301% | 
24 | COC(=O)c1ccccc1OC | 2.34% | 
25 | CCCCOC(=O)CO | -4.87% | 
26 | Cl[Si](Cl)(c1ccccc1)c1ccccc1 | 5.28% | 
27 | COc1cc(C)ccc1O | 5.43% | 
28 | CCO[C@@H]1O[C@H](C(COCc2ccccc2)OCc2ccccc2)[C@H](OCc2ccccc2)[C@H]1O (stereo not given in full) | -23.1% [at 35.3 µM] | 
29 | COC1=C(OC)C(=O)C(CCCCCCCCCCO)=C(C)C1=O | -14.8% [at 35.3 µM] | 
30 | Cc1ccc(O)c(O)c1 | -1.94% | 
31 | Nc1cc(Cl)c(O)c(Cl)c1 | -5.86% | 
32 | O=C1CCc2cc(OCCCCc3nnnn3C3CCCCC3)ccc2N1 | -18.3% [at 35.3 µM] | 
33 | COC(C)=O | 1.14% | 
34 | Nc1ccc(NCCO)c([N+](=O)[O-])c1 | 2.22% | 
35 | Cc1ccc(C(=O)O)cc1 | 2.85% | 
36 | O=C(/C=C/c1ccc(O)c(O)c1)O[C@@H](C(=O)O)[C@@H](OC(=O)/C=C/c1ccc(O)c(O)c1)C(=O)O | 12.5% | 
37 | Cc1c(N)cccc1C(F)(F)F | 2.88% [at 35.3 µM] | 
38 | COC(=O)Nc1nc2ccc(C(=O)c3ccccc3)cc2[nH]1 | -8.19% [at 35.3 µM] | 
39 | CCN(CC)c1ccc2c(-c3ccc(S(=O)(=O)O)cc3S(=O)(=O)[O-])c3ccc(=[N+](CC)CC)cc-3oc2c1 | 10.6% | 
40 | CCOC(=O)Cn1cccc1-c1nc(-c2ccc(OC)cc2)c(-c2ccc(OC)cc2)s1 | -6.79% [at 35.3 µM] | 
